Out of some 330,000 compounds screened, about 1,900 (0.58%) were called active. Roughly 4% stayed inconclusive and do not appear here. No stated cut-off is given here; in the data, inconclusive means inhibition above about 70% without an active follow-up result; inactive means below that. These entries were drawn from the full list. Potency and affinity values are given separately.

This test can be described thus: M. tuberculosis growth inhibition, HTS (AID 449762).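 Further: bacterial growth assessed after seven days of incubation.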 Particulars: M. tuberculosis H37Rv growth inhibition, 7H9 media; at 25 µM; hits give high values.
As for `O=C1CN(C(=O)OCc2ccccc2)c2ccccc2N1`, the inhibition (usually the change of the read-out against control, counted positive when it falls) is -1.7% (inactive). For `CN(c1ccccc1)S(=O)(=O)c1ccc(Cl)c(C(=O)NCc2ccccc2CN2CCCC2)c1` the value was -5.7% (inactive).

In the case of `O=C(NCc1ccccc1CN1CCCC1)c1cccc(S(=O)(=O)N2CCCC2)c1`, the inhibition is -11.2% (inactive). Then `CC1CCCCC1NC(=O)c1ccc2c(c1)OCCO2` (stereo not drawn), with 8.58% (inactive).

As to `CC1CCCCC1NC(=O)c1cc(=O)[nH]c2ccccc12` (stereo not drawn), the inhibition was -4.11% (inactive). For `Cc1ccc(C(OC(=O)c2ccco2)C(=O)NCc2cccs2)cc1` (stereo not drawn) the value was 3.55% (inactive); for `O=C(O)c1cccc(NC(=S)NC(=O)c2ccc(-c3ccc(Cl)cc3)o2)c1`, 1.13% (inactive); for `Cc1cc2ncn(C(=O)c3ccc4c(c3)OCO4)c2cc1C`, 6.27% (inactive).

As to `Cc1cccc(C(=O)Nc2ccc(S(=O)(=O)N3CCOCC3)cc2)c1[N+](=O)[O-]`, the inhibition is 6.13% (inactive).

Turning to `COc1cccc2sc(Nc3nnc(-c4ccccc4Cl)o3)nc12`, the inhibition is 46.2% (inactive). For `COc1ccccc1-c1nnc(Nc2nc3c(OC)cccc3s2)o1` the value was 6.89% (inactive). Then `COc1cccc(CN2CCN(Cc3cc4ccccc4o3)CC2CCO)c1` (stereo not drawn), with -6.38% (inactive); and `CC(C)OCCCn1c(-c2ccc(Br)cc2)c[nH]c1=S`, with 8.53% (inactive).

For `COc1ccc(OC)c(-n2c(-c3cccc(O)c3)n[nH]c2=S)c1`, the inhibition was 2.31% (inactive).

Turning to `CCN(CC)C(=O)c1cc2cc([N+](=O)[O-])ccc2s1`, the inhibition was 6.23% (inactive). On to `CCN(CC)C(=O)c1ccc(Oc2ccc([N+](=O)[O-])cc2Cl)cc1`, for which the inhibition is 4.15% (inactive).

As for `O=C(COc1ccc(Br)cc1)N1CCc2ccccc2C1`, the inhibition was 1.78% (inactive). On to `CC(C)C(NC(=O)c1c(F)cccc1F)C(=O)N1CCN(c2ccccc2F)CC1` (stereo not drawn), for which the inhibition is 5.13% (inactive). `O=C(O)c1ccc(N=N/C(=N\Nc2ccc(C(=O)O)cc2)c2ccccc2)cc1`: the inhibition is 11.8% (inactive). Turning to `O=C(/C(=N\Nc1ccc(Br)cc1)Sc1nnnn1-c1ccccc1)c1ccccc1`, the inhibition was 2.41% (inactive). For `O=C(Cc1n[nH]c(=O)c2ccccc12)Nc1cccc(S(=O)(=O)N2CCCCCC2)c1` the value was 34.4% (inactive); for `c1ccc(Cn2nnc3c(N4CCc5ccccc54)ncnc32)cc1`, -4.04% (inactive); for `c1ccc(Cn2nnc3c(N4CCCC4)ncnc32)cc1`, 1.78% (inactive).

As for `CC(c1ccccc1)n1cnc2ccccc2c1=O` (stereo not drawn), the inhibition is 3.81% (inactive). Then `CCOC(=O)Cn1c(C(C)=O)nc2ccccc21`, with -5.86% (inactive). For `CCOc1ccc2nc(SC3CC(=O)N(c4ccc(OC)cc4OC)C3=O)sc2c1` (stereo not drawn) the value was 37.3% (inactive); for `COc1cccc(COC(=O)Nc2ccccc2F)c1`, 4.89% (inactive). With `COc1cccc(C(=O)NC2CC3CCCC(C2)N3CC(=O)Nc2ccccc2)c1` (stereo not drawn), the inhibition was 46.8% (inactive). Then `CN(C)c1ccc(NC(=O)CN2C3CCCC2CC(NC(=O)c2ccccc2)C3)cc1` (stereo not drawn), with 49% (inactive); and `COc1ccc(NC(=O)CN2C(=O)NC3(CCCc4ccccc43)C2=O)c(OC)c1` (stereo not drawn), with -0.44% (inactive); and `COc1ccc(OC)c(NC(=O)CN2C(=O)NC3(CCCc4ccccc43)C2=O)c1` (stereo not drawn), with 0.98% (inactive). For `COc1ccc(N2CCN(C3CCCN(Cc4ccccc4OCCO)C3)CC2)cc1` (stereo not drawn) the value was -8.3% (inactive); for `CS(=O)(=O)N(CC(=O)N1CCCC1)c1ccccc1F`, -1.03% (inactive); for `O=C(Nc1ccc2c(c1)CCCN2C(=O)c1cccs1)c1cccc(F)c1`, 25.3% (inactive). On to `CC1=NN(c2ccccc2)C(=O)/C1=C/c1c(C)[nH]n(-c2ccc(C)cc2)c1=O`, for which the inhibition is 3.09% (inactive).

As to `CC1=NN(c2ccccc2)C(=O)/C1=C/c1c(O)n(-c2ccc(F)cc2)[nH]c1=O`, the inhibition was -0.04% (inactive). Take `Cc1ccc(-c2nc(N)n(S(C)(=O)=O)n2)cc1`: the inhibition was -7.35% (inactive). Then `Nc1nc2sc3c(c2c(=O)s1)CCCC3`, with -5.9% (inactive); and `Nc1c2c(nc3sc4c(c13)CCCC4)CCCCCC2`, with 11.9% (inactive); and `COCCn1nnnc1C(c1ccccc1)N1CCN(Cc2ccc3c(c2)OCO3)CC1` (stereo not drawn), with 5.3% (inactive).

For `CCN1CCN(C(c2ccccc2)c2nnnn2Cc2ccc3c(c2)OCO3)CC1` (stereo not drawn), the inhibition is -1.8% (inactive). Then `Cc1cc(C(=O)CSc2nnc(-c3ccco3)o2)c(C)n1C`, with 0.77% (inactive); and `COc1ccc(N2CCN(C(=O)CSc3nc(C)cs3)CC2)cc1`, with 13.4% (inactive). Then `COCC(C)n1c(SCC(=O)Nc2oc(C)c3c(C)n[nH]c(=O)c23)nc2ccccc2c1=O` (stereo not drawn), with 1.83% (inactive).

For `COc1cccc2cc(C(=O)N(C)C3CCN(C)CC3)c(=O)oc12`, the inhibition was 2.2% (inactive). Turning to `CCOc1ccc(NC(=O)Nc2cccn(Cc3ccccc3)c2=O)cc1`, the inhibition was 11.4% (inactive). Then `CSc1ccc(NC(=O)Nc2cccn(Cc3ccccc3F)c2=O)cc1`, with 0.76% (inactive); and `Cc1nnc(SCCC(=O)Nc2ccc(F)cc2)s1`, with 58.3% (inactive); and `Cc1ccc(NC(=O)c2ccccc2NC(=O)c2cccnc2)cc1`, with 11.1% (inactive). For `O=C(NNC(=S)Nc1ccccc1Cl)c1ccccc1` the value was -3.72% (inactive). Then `CCn1cc(C(=O)NC(C)C)c(=O)c2cc(F)c(N3CCN(C(=O)c4ccco4)CC3)cc21`, with 19.2% (inactive); and `CCn1cc(C(=O)NCC(C)C)c(=O)c2cc(F)c(N3CCN(C(=O)c4ccco4)CC3)cc21`, with 0.58% (inactive); and `Cc1cc(C)nc(-n2nc(C)cc2NC(=O)c2ccc(S(=O)(=O)N3CCOCC3)cc2)n1`, with 9.62% (inactive). Consider `CC(=O)N/C(=C\c1cccc([N+](=O)[O-])c1)C(=O)NC(C)C`, for which the inhibition was -0.52% (inactive). For `Cc1nn(C)c(C)c1/C=C(/C(=O)C(C)(C)C)n1cncn1` the value was -1.56% (inactive); for `Cc1c(Oc2ccc(C(F)(F)F)cc2[N+](=O)[O-])ccc2c3c(c(=O)oc12)CCC3`, -1.9% (inactive); for `CCOc1ccc(N2C(=O)CC(NCC#N)C2=O)cc1` (stereo not drawn), 0.53% (inactive). Then `COc1ccc(/C=C2/Sc3ccc(C(=O)NCCCN4CCOCC4)cc3NC2=O)cc1OC`, with -4.7% (inactive).

Consider `O=C1Nc2cc(C(=O)NCCCN3CCOCC3)ccc2S/C1=C/c1ccccc1F`, for which the inhibition is 16.4% (inactive). For `Cc1c(Cl)ccc2c(C(=O)O)cc(-c3ccccc3)nc12` the value was 0.17% (inactive); for `COc1ccc(OC)c(-c2cc(C(=O)NC3CCCC3)c3ccccc3n2)c1`, -8.38% (inactive). Regarding `CC1CCc2cc(F)ccc2N1C(=O)c1cccs1` (stereo not drawn), the inhibition is 1.29% (inactive). Then `Cc1nccn1-c1cc(C(C)(C)C)nc2c(-c3ccccc3)cnn12`, with -1.52% (inactive); and `CC(C)(C)c1cc(N2CCOCC2)n2ncc(-c3ccccc3)c2n1`, with 3.06% (inactive); and `CCCCNC(=O)C1=C(N)C(C(=O)Nc2ccc(C)c(S(=O)(=O)N3CCCCC3)c2)SC1=Nc1ccc(C)cc1C` (stereo not drawn), with -11.1% (inactive). Then `O=C(CCc1nc(-c2ccccc2Cl)no1)NC1CCCC1`, with -5.48% (inactive); and `CS(=O)c1nc(-c2ccc(Br)cc2)cc(-c2ccccc2)c1C#N` (stereo not drawn), with 65% (inactive).

On to `COc1ccc(-c2cc(-c3ccccc3)c(C#N)c(S(C)(=O)=O)n2)cc1`, for which the inhibition was 8.53% (inactive). Then `CC1(C)Cc2nc3nc(SCC(=O)NCCc4ccccc4)n(-c4ccccc4)c(=O)c3cc2CO1`, with -2.48% (inactive); and `S=C(Nc1cccc(Cl)c1)N1CCOCC1`, with -10.2% (inactive). Then `CCc1ccc2[nH]c(=O)c(CN(CCCN3CCOCC3)C(=O)Nc3ccccc3)cc2c1`, with 4.92% (inactive); and `Cc1ccc2[nH]c(=O)c(CN(CCCN3CCOCC3)C(=O)Nc3cccc(Cl)c3)cc2c1`, with 10.9% (inactive); and `C=CC[C@@H](CC(=O)N[C@H](CO)Cc1ccccc1)C(=O)N[C@@H](C)COC(=O)[C@@H](CC=C)Cc1ccc(F)cc1`, with 3.8% (inactive). With `Clc1cccc(OCCCCN2CCCCC2)c1`, the inhibition is 0.99% (inactive). For `COc1ccccc1N1CCN(CCCCOc2ccc(F)cc2)CC1` the value was -1.86% (inactive); for `COC(=O)c1ccc(-c2n[nH]c(=O)c3ccccc23)cc1`, -2.05% (inactive). Then `NC(=O)c1ccc(-c2ncc(-c3ccccc3)o2)cc1`, with 51.1% (inactive). Then `CCN1C(=O)[C@H]2[C@@H](c3ccc(-c4ccc(C(C)=O)cc4)cc3)N3CCCC[C@@]3(C(=O)OC)[C@H]2C1=O`, with -6.49% (inactive); and `CCCCN1C(=N)N([C@@H](CCC)CN2CCC[C@H]2CN2C(N)=NC[C@H]2C(C)C)C[C@H]1[C@H](C)CC`, with 1.37% (inactive).

On to `O=C(Cc1ccccc1)c1nc2ccccc2s1`, for which the inhibition was -3.11% (inactive).

For `Cc1cc(C(=O)COC(=O)COc2ccc(C#N)cc2)c(C)n1C1CC1`, the inhibition was 3.67% (inactive). For `Cc1cc(C)cc(OCC(=O)OCC(=O)c2cc(C)n(C3CC3)c2C)c1` the value was 54.3% (inactive). For `CC(=O)NC(Cc1c[nH]c2ccccc12)C(=O)Nc1ccc2c(c1)OCO2` (stereo not drawn) the value was -2.05% (inactive); for `C/C(=N/OC(=O)c1c(-c2ccccc2Cl)noc1C)c1cnccn1`, 3.98% (inactive).

Consider `COc1ccc(CN2CCNC(=O)C2CC(=O)N(C)Cc2cc(C)no2)cc1OC` (stereo not drawn), for which the inhibition was -7.74% (inactive). As to `CCOC(=O)Cc1cc(=O)[nH]c(Nc2nc3ccccc3o2)n1`, the inhibition was -2.99% (inactive). Then `COC(=O)Cc1cc(=O)[nH]c(Nc2nc3ccccc3o2)n1`, with 29.9% (inactive); and `C/C(Sc1nnc(Cc2ccccc2)o1)=C(/O)c1ccccc1`, with -0.32% (inactive); and `S=C1NCCOCCOCCOCCOCCNC(=S)NCCOCCOCCOCCOCCN1`, with -3.9% (inactive). For `N#C/C(=C(/O)COc1ccccc1)c1nc2ccccc2s1` the value was 56.1% (inactive); for `Cc1ccc(SC/C(O)=C(\C#N)c2nc3ccccc3s2)cc1`, 1.37% (inactive).

Turning to `O=C(O)CCc1nc(-c2ccccc2)c(-c2ccccc2)o1`, the inhibition was 6.1% (inactive). Then `O=C(CCc1nc(-c2ccccc2)c(-c2ccccc2)o1)OCc1ccc(Br)cc1`, with 70.2% (inactive).
